Test results from ChEMBL document CHEMBL3988442, “University of Dundee, Small-Polar-MMV Screening Library” (2021).
For some of these results: Measured potencies and affinities stand elsewhere.

Tests used:
Parameters in all cases: scale not given: direction of the effect not stated beside the values
[1] = target: Protein translocase subunit SecA (Escherichia coli (strain K12)) (UniProt P10408); test: Assay to Identify E. coli SecA ATPase Inhibitors; assay type: functional; conditions: 30 µM
[2] = target: T1, Ubiquitin-activating enzyme e1, putative (Leishmania donovani (strain BPK282A1)) (UniProt E9BSI1); test: Leishmania donovani Ubiquitin Activating Enzyme (LdE1); assay type: functional; conditions: 30 µM
T1 sequence (whole entry): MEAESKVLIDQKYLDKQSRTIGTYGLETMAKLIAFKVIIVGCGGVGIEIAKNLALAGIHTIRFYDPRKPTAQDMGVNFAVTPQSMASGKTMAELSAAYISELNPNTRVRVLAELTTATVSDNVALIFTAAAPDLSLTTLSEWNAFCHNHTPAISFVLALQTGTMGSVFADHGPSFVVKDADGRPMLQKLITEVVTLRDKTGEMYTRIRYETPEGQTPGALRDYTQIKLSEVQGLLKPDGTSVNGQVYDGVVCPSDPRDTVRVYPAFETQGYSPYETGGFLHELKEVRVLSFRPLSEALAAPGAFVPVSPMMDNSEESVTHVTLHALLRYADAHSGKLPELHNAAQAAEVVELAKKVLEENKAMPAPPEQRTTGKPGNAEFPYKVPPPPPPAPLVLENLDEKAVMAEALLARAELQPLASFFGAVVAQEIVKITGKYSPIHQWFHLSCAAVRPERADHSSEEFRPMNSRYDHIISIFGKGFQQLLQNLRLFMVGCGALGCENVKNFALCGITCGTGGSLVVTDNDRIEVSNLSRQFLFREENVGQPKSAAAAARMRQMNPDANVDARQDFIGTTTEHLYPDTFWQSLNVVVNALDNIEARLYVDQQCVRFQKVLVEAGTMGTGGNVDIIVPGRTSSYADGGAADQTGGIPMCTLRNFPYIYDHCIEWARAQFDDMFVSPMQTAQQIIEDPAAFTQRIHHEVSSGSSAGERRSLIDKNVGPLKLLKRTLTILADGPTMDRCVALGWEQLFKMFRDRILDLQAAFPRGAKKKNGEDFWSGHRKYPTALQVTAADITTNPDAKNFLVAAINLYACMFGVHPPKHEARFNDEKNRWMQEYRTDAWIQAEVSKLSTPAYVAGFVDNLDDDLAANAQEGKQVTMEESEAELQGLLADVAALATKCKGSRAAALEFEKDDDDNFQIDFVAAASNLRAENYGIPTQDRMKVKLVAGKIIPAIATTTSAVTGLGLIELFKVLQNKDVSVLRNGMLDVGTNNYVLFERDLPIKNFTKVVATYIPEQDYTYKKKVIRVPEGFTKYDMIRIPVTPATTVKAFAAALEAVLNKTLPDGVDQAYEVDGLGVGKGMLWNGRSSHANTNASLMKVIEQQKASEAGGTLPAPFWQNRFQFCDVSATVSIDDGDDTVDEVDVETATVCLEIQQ

[3] = target: AMP-activated protein kinase, AMPK (Homo sapiens) (UniProt P54646+O43741+P54619+Q9UGJ0+Q9Y478+Q13131+Q9UGI9); test: AMP-dependent Kinase enzyme assay. An in vitro enzyme assay that detects ADP turnover that is directly proportional to AMPK activity. This uses naive AMPK that is activated during the assay with MK-8722; assay type: functional; conditions: 30 µM
[4] = target: Sialic acid-binding Ig-like lectin 9 (Homo sapiens) (UniProt Q9Y336); test: Hs-Siglec9 ALPHAscreen SOP 20170721; conditions: 10 µM
Sialic acid-binding Ig-like lectin 9 (Homo sapiens), sequence (Q9Y336 whole entry): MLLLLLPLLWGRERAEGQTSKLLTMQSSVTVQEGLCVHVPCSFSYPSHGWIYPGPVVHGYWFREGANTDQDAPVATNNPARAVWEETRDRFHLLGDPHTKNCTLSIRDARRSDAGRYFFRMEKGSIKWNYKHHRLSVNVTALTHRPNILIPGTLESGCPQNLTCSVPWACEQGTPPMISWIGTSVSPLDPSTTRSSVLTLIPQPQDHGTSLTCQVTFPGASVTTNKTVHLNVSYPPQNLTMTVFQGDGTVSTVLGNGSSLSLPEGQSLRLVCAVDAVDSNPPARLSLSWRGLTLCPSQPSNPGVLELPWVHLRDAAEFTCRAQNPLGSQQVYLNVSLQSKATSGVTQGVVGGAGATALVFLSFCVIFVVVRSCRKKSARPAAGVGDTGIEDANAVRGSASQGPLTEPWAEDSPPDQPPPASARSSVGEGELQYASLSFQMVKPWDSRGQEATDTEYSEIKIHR

Trypanosoma cruzi = test: Trypanosoma cruzi phosphomannomutase and mannose-1-phosphate guanylyltransferase assay; assay type: functional; conditions: 10 µM
[5] = target: T2, Arginase-2, mitochondrial (Homo sapiens) (UniProt P78540); test: in vitro enzyme assay to detect the production of urea directly proportional to the activity of Arginase II; assay type: functional; conditions: 33.3 µM; further: in the data most compounds retested in dose-response had high values
T2 sequence (whole entry): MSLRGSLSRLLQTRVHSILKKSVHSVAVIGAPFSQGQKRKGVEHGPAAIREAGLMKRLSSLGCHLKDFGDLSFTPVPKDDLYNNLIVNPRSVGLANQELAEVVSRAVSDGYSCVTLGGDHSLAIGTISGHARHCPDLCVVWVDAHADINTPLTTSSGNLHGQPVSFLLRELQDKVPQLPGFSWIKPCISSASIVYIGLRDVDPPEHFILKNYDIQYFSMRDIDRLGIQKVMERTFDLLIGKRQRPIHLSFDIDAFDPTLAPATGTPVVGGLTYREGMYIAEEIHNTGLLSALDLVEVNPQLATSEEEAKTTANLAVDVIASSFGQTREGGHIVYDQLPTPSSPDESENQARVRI

[6] = target: T3, Proteasome subunit beta (Trypanosoma cruzi) (UniProt O96673); test: Trypanosoma cruzi proteasome chymotrypsin-like activity (TcProtChymo) assay.; further: in the data most compounds retested in dose-response had high values; assay type: functional; conditions: 9.37 µM
T3 sequence (whole entry): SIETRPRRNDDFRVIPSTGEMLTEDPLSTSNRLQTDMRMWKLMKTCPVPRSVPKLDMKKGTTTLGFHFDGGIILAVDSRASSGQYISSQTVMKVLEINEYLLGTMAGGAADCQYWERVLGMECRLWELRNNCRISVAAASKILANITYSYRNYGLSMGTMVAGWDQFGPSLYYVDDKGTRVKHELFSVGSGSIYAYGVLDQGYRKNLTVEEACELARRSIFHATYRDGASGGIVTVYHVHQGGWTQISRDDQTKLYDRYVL

Homo sapiens = species on record: Homo sapiens; test: To identify inhibition of the IFN signalling (Jak-Stat) pathway via expression of an eGFP reporter gene under the control of an IFN-stimulated response element (ISRE) containing MxA promoter.; assay type: functional; conditions: 30 µM
[7] = target: T4, Tyrosyl-tRNA synthetase, putative (Trypanosoma cruzi (strain CL Brener)) (UniProt Q4DSP6); test: Trypanosoma cruzi tyrosyl tRNA synthetase (TcYRS) _High Tyrosine SOP; assay type: functional; conditions: 30 µM; further: in the data most compounds retested in dose-response had high values
T4 sequence (whole entry): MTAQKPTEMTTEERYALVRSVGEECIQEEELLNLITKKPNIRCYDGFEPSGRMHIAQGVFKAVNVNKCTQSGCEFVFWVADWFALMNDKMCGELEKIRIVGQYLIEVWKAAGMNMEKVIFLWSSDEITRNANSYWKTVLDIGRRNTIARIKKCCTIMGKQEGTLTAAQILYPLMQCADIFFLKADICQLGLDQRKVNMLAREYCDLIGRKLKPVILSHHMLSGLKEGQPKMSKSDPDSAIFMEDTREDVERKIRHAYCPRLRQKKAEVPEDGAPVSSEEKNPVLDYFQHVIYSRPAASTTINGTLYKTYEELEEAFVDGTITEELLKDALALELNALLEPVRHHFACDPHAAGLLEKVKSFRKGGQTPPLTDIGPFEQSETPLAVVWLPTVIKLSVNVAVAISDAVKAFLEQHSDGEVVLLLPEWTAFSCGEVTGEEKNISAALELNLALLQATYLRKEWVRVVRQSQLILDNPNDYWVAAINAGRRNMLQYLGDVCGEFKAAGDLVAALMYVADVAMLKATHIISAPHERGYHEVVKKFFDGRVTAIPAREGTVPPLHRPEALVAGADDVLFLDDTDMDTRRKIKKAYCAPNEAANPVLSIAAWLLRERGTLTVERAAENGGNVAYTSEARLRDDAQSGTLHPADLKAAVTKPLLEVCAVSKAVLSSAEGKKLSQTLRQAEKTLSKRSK

[8] = target: T4, Tyrosyl-tRNA synthetase, putative (Trypanosoma cruzi (strain CL Brener)); test: Trypanosoma cruzi tyrosyl tRNA synthetase (TcYRS) SOP; assay type: functional; conditions: 30 µM
[9] = target: Chromo domain-containing protein 1 (Saccharomyces cerevisiae (strain ATCC 204508 / S288c) (Baker's yeast)) (UniProt P32657); test: ScCHD-1 Enzyme Inhibition Assay; assay type: functional; conditions: 30 µM; further: in the data most compounds retested in dose-response had high values
Chromo domain-containing protein 1 (Saccharomyces cerevisiae (strain ATCC 204508 / S288c) (Baker's yeast)), sequence (P32657 whole entry, the tested form may be a part): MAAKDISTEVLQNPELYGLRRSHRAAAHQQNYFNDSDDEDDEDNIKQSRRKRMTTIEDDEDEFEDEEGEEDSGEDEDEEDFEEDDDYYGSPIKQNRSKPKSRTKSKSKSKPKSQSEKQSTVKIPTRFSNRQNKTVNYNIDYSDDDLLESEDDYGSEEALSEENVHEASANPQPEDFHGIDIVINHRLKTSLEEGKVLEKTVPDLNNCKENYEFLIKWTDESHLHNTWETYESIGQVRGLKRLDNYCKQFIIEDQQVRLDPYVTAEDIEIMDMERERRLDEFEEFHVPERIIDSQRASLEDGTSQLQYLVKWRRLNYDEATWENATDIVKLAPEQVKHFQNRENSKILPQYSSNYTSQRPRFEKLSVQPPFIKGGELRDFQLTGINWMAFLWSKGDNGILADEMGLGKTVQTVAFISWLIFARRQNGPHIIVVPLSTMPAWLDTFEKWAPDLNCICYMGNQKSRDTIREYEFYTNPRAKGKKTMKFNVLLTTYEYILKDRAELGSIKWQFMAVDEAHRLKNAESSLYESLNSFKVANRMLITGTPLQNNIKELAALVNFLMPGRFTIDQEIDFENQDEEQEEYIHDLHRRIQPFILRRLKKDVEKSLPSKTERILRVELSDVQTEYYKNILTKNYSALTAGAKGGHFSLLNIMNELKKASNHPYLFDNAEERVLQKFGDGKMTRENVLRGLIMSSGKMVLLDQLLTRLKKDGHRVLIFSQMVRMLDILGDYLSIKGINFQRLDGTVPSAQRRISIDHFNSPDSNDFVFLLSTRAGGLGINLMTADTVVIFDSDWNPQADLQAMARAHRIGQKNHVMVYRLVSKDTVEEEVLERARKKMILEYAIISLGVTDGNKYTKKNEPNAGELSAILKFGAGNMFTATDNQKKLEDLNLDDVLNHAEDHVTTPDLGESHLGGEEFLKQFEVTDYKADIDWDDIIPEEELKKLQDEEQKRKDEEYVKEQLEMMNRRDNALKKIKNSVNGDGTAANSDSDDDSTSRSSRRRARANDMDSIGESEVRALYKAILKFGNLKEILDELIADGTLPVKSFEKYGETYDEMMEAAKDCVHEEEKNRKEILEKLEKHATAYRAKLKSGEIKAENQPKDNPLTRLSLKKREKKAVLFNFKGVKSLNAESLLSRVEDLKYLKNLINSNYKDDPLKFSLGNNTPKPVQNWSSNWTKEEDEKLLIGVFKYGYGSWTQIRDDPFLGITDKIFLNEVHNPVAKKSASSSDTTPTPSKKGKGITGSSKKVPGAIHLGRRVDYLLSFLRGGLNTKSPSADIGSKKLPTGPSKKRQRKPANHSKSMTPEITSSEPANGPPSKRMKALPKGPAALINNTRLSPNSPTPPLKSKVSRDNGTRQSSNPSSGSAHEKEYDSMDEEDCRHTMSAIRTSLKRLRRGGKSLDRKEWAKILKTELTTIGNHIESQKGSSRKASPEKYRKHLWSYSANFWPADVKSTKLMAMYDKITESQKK

Protein translocase subunit SecA (Escherichia coli (strain K12)), sequence (P10408 whole entry): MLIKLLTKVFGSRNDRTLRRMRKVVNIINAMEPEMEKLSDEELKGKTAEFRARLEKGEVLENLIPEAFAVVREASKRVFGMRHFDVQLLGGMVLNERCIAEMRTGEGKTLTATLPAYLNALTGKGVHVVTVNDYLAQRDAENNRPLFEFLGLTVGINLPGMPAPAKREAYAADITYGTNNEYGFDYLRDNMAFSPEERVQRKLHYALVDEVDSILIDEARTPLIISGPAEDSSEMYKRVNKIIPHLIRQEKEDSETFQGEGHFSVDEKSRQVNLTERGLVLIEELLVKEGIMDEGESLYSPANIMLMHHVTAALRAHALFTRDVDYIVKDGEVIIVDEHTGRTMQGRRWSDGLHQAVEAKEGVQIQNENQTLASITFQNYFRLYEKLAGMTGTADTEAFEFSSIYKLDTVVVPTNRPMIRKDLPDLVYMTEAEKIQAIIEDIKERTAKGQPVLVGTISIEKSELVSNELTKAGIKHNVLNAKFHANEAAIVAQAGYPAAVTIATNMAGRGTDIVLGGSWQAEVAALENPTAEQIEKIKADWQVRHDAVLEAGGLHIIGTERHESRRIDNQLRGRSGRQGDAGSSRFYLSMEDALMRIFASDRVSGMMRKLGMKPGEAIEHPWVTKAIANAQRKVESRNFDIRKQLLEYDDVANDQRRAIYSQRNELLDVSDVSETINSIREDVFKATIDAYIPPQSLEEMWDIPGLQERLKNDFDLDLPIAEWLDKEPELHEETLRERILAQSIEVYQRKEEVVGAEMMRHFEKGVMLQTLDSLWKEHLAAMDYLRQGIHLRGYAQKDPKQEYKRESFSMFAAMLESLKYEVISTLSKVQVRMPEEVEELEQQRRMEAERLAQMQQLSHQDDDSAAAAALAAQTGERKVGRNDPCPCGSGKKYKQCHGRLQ

Row | SMILES | Percent Effect [1] [%] | Percent Effect [2] [%] | Percent Effect [3] [%] | Percent Effect [4] [%] | Percent Effect (Trypanosoma cruzi) [%] | Percent Effect [5] [%] | Percent Effect [6] [%] | Percent Effect (Homo sapiens) [%] | Percent Effect [7] [%] | Percent Effect [8] [%] | Percent Effect [9] [%]
1 | Cn1cc(NC(=O)Cn2c(CS(C)(=O)=O)nc3ccccc32)cn1 | -2.27 | 7.89 | 3.88 | 2.76 | 0.0974 | -1.18 | 12.6 | -13.6 | 3.19 | 13 | -3.67
2 | CC(=O)N(Cc1noc(C)n1)C1CCN(Cc2ccon2)C1 (stereo not given) | -2.71 | 21.5 | -1.98 | -4.08 | 1.13 | -3.66 | 22.3 | 10.2 | 3.12 | 15.2 | 52.1
3 | O=C(NCc1nnc2n1CCCCC2)N1CCc2sccc2C1 | 0.647 | 16.5 | -6.61 | 2.88 | 1.95 | 2.8 | 13 | 16.8 | 0 | 10.1 | -27
4 | CCC(CO)N(Cc1ccccn1)C(=O)c1ccc2c(c1)CCO2 (stereo not given) | -5.75 | 10.7 | -10.8 | 36.5 | 7.89 | 15.6 | 13.4 | 12.5 | 0.546 | 16.1 | -5.21
5 | Cc1nc(CN2CCCC2c2nc(C(C)C)no2)cs1 (stereo not given) | -3.44 | 18.1 | -18.2 | 15.3 | 3.79 | 5.3 | 9.47 | -11.9 | 5.26 | 12.8 | -5.13
6 | COCCN1CCc2cc(C(=O)N(C)C)c(NC(C)C)nc2CC1 | -0.676 | 8.11 | -3.33 | -5.3 | -2.25 | 0.248 | 0.429 | -3.78 | -10.8 | 3.7 | -3.16
7 | COCC1c2c(cnn2C)CCN1Cc1ccc(F)cc1 (stereo not given) | -4.38 | -2.7 | 1.18 | -3.56 | -2.93 | 1.25 | 5.66 | -1.22 | 5.94 | 8.54 | 2.82
8 | Cc1ccc(O)c(CNC2CCc3nc(C(C)C)nn3C2)n1 (stereo not given) | -9.46 | 13.2 | 2.66 | 6.11 | 3.02 | -5.92 | 8.15 | -5.66 | 1.06 | 10.4 | -14.7
9 | Cc1nc(CN2CCOC(CN(C)c3cccnn3)C2)cs1 (stereo not given) | 0.938 | 0 | -2.69 | -0.951 | 4.8 | 1.47 | 5.74 | 10.8 | 2.86 | 2.35 | 0.286
10 | O=C(NCCNCC1CNc2ccnn2C1)c1ccc(F)cc1 (stereo not given) | -2.2 | 8.11 | -6.99 | 25.4 | 8.3 | 0.476 | 11.6 | -0.126 | 5.82 | 14.6 | -2.41
11 | Cc1cc(C)n(CC2CN(Cc3nnsc3Cl)CCO2)n1 (stereo not given) | -1.37 | 21.1 | 3.21 | 2.78 | -2.82 | -4.21 | 14.7 | -18.7 | 4.41 | 17.1 | -7.75
12 | COc1ccccc1N1CCC(CNCc2cccc(C#N)c2)C1 (stereo not given) | -2.81 | 8.11 | 9.38 | -7.09 | 3.11 | -8.82 | 17.3 | -10.4 | 13.3 | 18.5 | 10.3
13 | Cc1ccc(CNC(C)c2ccc3[nH]c(=O)[nH]c3c2)s1 (stereo not given) | -3.59 | 13.5 | -7.56 | 14 | 5 | -5.61 | -0.721 | 14.9 | 2.46 | 11.1 | -6.23
14 | CNC(=O)c1cc2c(nc1N(C)C)CCN(S(=O)(=O)CC(C)C)CC2 | -2.25 | 5.2 | 7.84 | 6.98 | -2.27 | -5.81 | 3.83 | -12.4 | -9.52 | 1.28 | -2.31
15 | CCN(CC)CCNC(=O)c1cc(C(C)C)nc(N2CCCC2)n1 | -0.4 | 20 | 1.03 | -8.5 | 2.55 | -24.1 | 12.8 | 20.4 | 0 | 12.8 | 80.8
16 | Cc1nnc(NC(=O)NCc2ccc(N3CCN(C)CC3)nc2)s1 | -5 | 15.8 | -3.09 | -1.76 | -5.32 | -0.36 | 13.6 | 3.4 | 5.42 | 18.5 | -9.38
17 | CC(Cc1ccco1)NC(=O)Nc1cnn(CC(N)=O)c1 (stereo not given) | 1.02 | 6.33 | 5.31 | 0.769 | -6.67 | 2.8 | 11 | 9.49 | 4.17 | 7.59 | -2.83
18 | CCCN1CCN(C(=O)c2scnc2C)CC1 | -7.16 | 10.5 | 0.673 | 9.57 | 2.82 | 0 | 9.3 | -10.2 | 1.06 | 10.4 | -4.16
19 | Cn1nnc2c1C(COCc1ccccn1)CN(C(=O)c1cccs1)C2 (stereo not given) | 3.29 | 16.4 | -9.82 | 5.59 | 1.59 | -7.19 | 13.6 | 36.4 | 6.25 | 23.5 | -1.99
20 | COCCNC(=O)c1sc(Nc2ccc(Cl)cn2)nc1C | -1.6 | 20 | -8.36 | 6.95 | 0.589 | -3.7 | 17.2 | 5.99 | 6.35 | 10.3 | -10.7
